Experimental data as given in PubChem BioAssay (EPA / NIEHS).
Active and inactive are the calls of the source. How the source made its calls: active means hit-call score of the fitted dose curve at least 0.9, where 1 is the maximum; inactive means score below 0.9.

Tests used:
[1] = molecular target: CCAAT/enhancer-binding protein beta (Homo sapiens) (UniProt P17676); assay: ATG_C_EBP_CIS: Attagene CIS-FACTORIAL HepG2 Assay for human CCAAT/Enhancer Binding Protein (C/EBP) beta (AID 2282927); conditions: HepG2 Attagene cis-factorial transcription factor reporter; actives raise or lower the signal
Outline: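 Endogenous transcription factor activity in human liver HepG2 cells is inferred from induction of a CEBPB-linked reporter mRNA. Exposure lasts 24 h; activity is fitted in both directions relative to DMSO.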

[2] = ATG_CMV_CIS: Attagene CIS-FACTORIAL HepG2 Assay for human CMV (Internal Marker) (AID 2282928); conditions: HepG2 CMV promoter reporter, transcription factor profiling; actives raise or lower the signal;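 further: endpoint acts as a background internal control marker rather than a target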
Outline: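 Endogenous transcription factor activity read in HepG2 via transfected cis-promoter reporter units. After 24 h dosing, reporter mRNA measured by RT-PCR/capillary electrophoresis; gain or loss of signal fit relative to DMSO.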

[3] = ATG_AP_2_CIS: Attagene CIS-FACTORIAL HepG2 Assay for human Activator Protein 2 (AP-2) (AID 2282932); conditions: HepG2 AP-2 cis-reporter, Attagene transcription factor profiling; actives raise or lower the signal
Outline: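 Step one: transient transfection of HepG2 with reporter transcription units. Step two: 24 h chemical exposure. Step three: RNA extraction, RT-PCR, labelled fragment analysis by capillary electrophoresis; DMSO serves as baseline.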

[4] = ATG_BRE_CIS: Attagene CIS-FACTORIAL HepG2 Assay for human Bone Morphogenetic Protein (BMP) Response Element (BRE) (AID 2282933); conditions: HepG2 BMP response element reporter, Attagene transcription factor profiling; actives raise or lower the signal
Outline: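 After a 24 h chemical treatment, transiently transfected HepG2 cells were lysed for RNA; reporter transcripts were quantified by fluorescent RT-PCR and capillary electrophoresis, normalised to DMSO.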

[5] = molecular target: Transcription factor E2F1 (Homo sapiens) (UniProt Q01094); assay: ATG_E2F_CIS: Attagene CIS-FACTORIAL HepG2 Assay for human E2F Transcription Factor 1 (AID 2282935); conditions: HepG2 Attagene cis-reporter, E2F reporter RNA transcripts; actives raise or lower the signal
Outline: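 Total RNA from 24 h-treated, reporter-transfected HepG2 cells undergoes DNase I treatment, oligo(dT) reverse transcription, PCR and 6-FAM primer extension before capillary electrophoresis.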

[6] = ATG_E_Box_CIS: Attagene CIS-FACTORIAL HepG2 Assay for human Enhancer Box (E-box) (AID 2282936); conditions: HepG2 E-box cis-reporter transcription, actives raise or lower the signal
Outline: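 DMSO served as negative control and baseline for bidirectional fitting. Human hepatoma HepG2 cells, transiently transfected with cis-reporter constructs, were dosed 24 h; reporter mRNA read by RT-PCR and capillary electrophoresis.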

[7] = ATG_M_61_CIS: Attagene CIS-FACTORIAL HepG2 Assay for M61 Transcription Factor (Internal Marker) (AID 2282937); conditions: HepG2 Attagene CIS-FACTORIAL M61 internal marker reporter; actives raise or lower the signal
Outline: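 Multiplexed reporter mRNA assay, HepG2 human hepatoma cells, 24 h treatment. Signal: FAM-labelled, HpaI-digested RT-PCR fragments by CE. Fit: bidirectional, baseline DMSO.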

[8] = ATG_EGR_CIS: Attagene CIS-FACTORIAL HepG2 Assay for human Early Growth Response 1 (EGR1) (AID 2282938); conditions: HepG2 Attagene CIS-FACTORIAL EGR reporter mRNA; actives raise or lower the signal
Outline: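 Multiplexed cis-reporter system in human hepatoma HepG2 cells, transiently transfected. Cells are dosed for 24 h; reporter transcripts are amplified, fluorescently tagged and sized by capillary electrophoresis, with DMSO as negative control.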

[9] = ATG_M_19_CIS: Attagene CIS-FACTORIAL HepG2 Assay for M19 Transcription Factor (Internal Marker) (AID 2282939); conditions: HepG2 Attagene CIS-FACTORIAL M19 internal marker reporter; actives raise or lower the signal
Outline: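 In this multiplexed cell assay, transiently transfected HepG2 reporter units report endogenous transcription-factor activity; after 24 hours of treatment, labelled reporter cDNA fragments are quantified by capillary electrophoresis and fitted bidirectionally against DMSO.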

[10] = ATG_FoxO_CIS: Attagene CIS-FACTORIAL HepG2 Assay for human Forkhead box O (FoxO) (AID 2282943); conditions: HepG2 Attagene cis-reporter, FoxO element, mRNA; actives raise or lower the signal
Outline: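 HepG2, transient MRTU transfection (cis element, endogenous TFs). Dose 24 h. TriZol RNA → oligo(dT) RT → PCR → 6-FAM primer extension → HpaI cut → CE. Gain/loss vs DMSO.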

[11] = ATG_GATA_CIS: Attagene CIS-FACTORIAL HepG2 Assay for human GATA Binding Protein (AID 2282944); conditions: HepG2 GATA cis-element reporter, Attagene multiplex mRNA; actives raise or lower the signal
Outline: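 Measures endogenous transcription factor-driven reporter mRNA in HepG2 cells transiently carrying cis-regulated constructs. 24 h dosing; RNA via oligo(dT) reverse transcription, PCR, HpaI digestion, capillary electrophoresis; fitted relative to DMSO.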

[12] = ATG_GLI_CIS: Attagene CIS-FACTORIAL HepG2 Assay for human Zinc Finger Protein GLI1 (AID 2282945); conditions: HepG2, Attagene cis-factorial reporter mRNA, GLI element; actives raise or lower the signal
Outline: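 Bidirectional curve fits relative to DMSO, using reporter mRNA levels from RT-PCR plus capillary electrophoresis. Cells were HepG2 transiently carrying cis-regulated reporter constructs, harvested 24 h after dosing.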

[13] = ATG_ISRE_CIS: Attagene CIS-FACTORIAL HepG2 Assay for human Interferon Regulatory Factor 1 (IRF1) binding to an Interferon-Stimulated Response Element (ISRE) (AID 2282948); conditions: HepG2 ISRE cis-reporter (Attagene), mRNA transcription readout; actives raise or lower the signal
Outline: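 Transfected HepG2 (multiple reporter transcription units, cis elements) dosed 24 h. RNA → oligo(dT) RT → PCR → 6-FAM primer extension → HpaI → CE. DMSO = negative control/baseline.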

[14] = ATG_M_32_CIS: Attagene CIS-FACTORIAL HepG2 Assay for M32 Transcription Factor (Internal Marker) (AID 2282949); conditions: HepG2 Attagene cis-factorial M32 reporter, mRNA; actives raise or lower the signal;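 further: background control marker of the multiplexed CIS panel rather than a real target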
Outline: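 Internal background marker read-out: RT-PCR/capillary electrophoresis fluorescence of reporter transcripts from transiently transfected HepG2 cells after 24 h chemical exposure. Activity fitted bidirectionally relative to DMSO negative control.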

[15] = ATG_M_06_CIS: Attagene CIS-FACTORIAL HepG2 Assay for M06 Transcription Factor (Internal Marker) (AID 2282950); conditions: HepG2 Attagene CIS-FACTORIAL M06 internal marker reporter; actives raise or lower the signal
Outline: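 One of many multiplexed endpoints: HepG2 reporter mRNA after 24 h dosing, detected by RT-PCR and capillary electrophoresis fluorescence; gain or loss of signal analysed against DMSO.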

[16] = ATG_MRE_CIS: Attagene CIS-FACTORIAL HepG2 Assay for human Metal Responsive Element (MRE) (AID 2282954); conditions: HepG2 MRE cis-reporter transcription, Attagene multiplex; actives raise or lower the signal
Outline: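 After a 24 h chemical exposure, transiently transfected HepG2 cells yield RNA whose reporter sequences are amplified, FAM-labelled and sized by capillary electrophoresis. Curves are fitted bidirectionally relative to DMSO.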

[17] = ATG_PXRE_CIS: Attagene CIS-FACTORIAL HepG2 Assay for human Pregnane X Receptor Element (PXRE) (AID 2282957); conditions: HepG2 Attagene CIS-FACTORIAL PXRE reporter, mRNA; actives raise or lower the signal
Outline: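 Cells: HepG2, transiently transfected reporter units under cis promoter control. Exposure: 24 h. Detection: reporter mRNA via RT-PCR/CE fluorescence; bidirectional fitting, DMSO-referenced.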

[18] = ATG_Sox_CIS: Attagene CIS-FACTORIAL HepG2 Assay for human SRY-box transcription factor (SOX) (AID 2282960); conditions: HepG2 Attagene cis-factorial SOX reporter, mRNA; actives raise or lower the signal
Outline: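 Fluorescence-labelled cDNA fragments from reporter transcripts, sized by CE, give the signal. Cells: HepG2, transiently transfected with cis-regulated reporter units. Exposure 24 h; DMSO negative control; bidirectional curve fitting.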

[19] = molecular target: Transcription factor Sp1 (Homo sapiens) (UniProt P08047); assay: ATG_Sp1_CIS: Attagene CIS-FACTORIAL HepG2 Assay for human Specificity Protein 1 (Sp1) (AID 2282961); conditions: HepG2 Sp1 cis-reporter transcription, actives raise or lower the signal
Outline: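 Chemicals are dosed onto HepG2 cells transfected with multiple cis-promoter reporter constructs, and after 24 h reporter RNA is reverse-transcribed, PCR-amplified and resolved by capillary electrophoresis for fluorescence quantitation; activity is scored up or down against DMSO.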

[20] = ATG_SREBP_CIS: Attagene CIS-FACTORIAL HepG2 Assay for human Sterol Regulatory Element Binding (SREBP) (AID 2282962); conditions: HepG2 Attagene cis-factorial SREBP reporter, mRNA; actives raise or lower the signal
Outline: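 Transfected HepG2 (cis-regulated reporter library, endogenous TFs) → compound 24 h → total RNA → oligo(dT) RT → reporter-specific PCR → FAM primer extension, HpaI cut → CE fluorescence. Fit bidirectional vs DMSO.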

Measured: AC50

Transcription factor Sp1 (Homo sapiens), sequence (P08047 whole entry, looked up): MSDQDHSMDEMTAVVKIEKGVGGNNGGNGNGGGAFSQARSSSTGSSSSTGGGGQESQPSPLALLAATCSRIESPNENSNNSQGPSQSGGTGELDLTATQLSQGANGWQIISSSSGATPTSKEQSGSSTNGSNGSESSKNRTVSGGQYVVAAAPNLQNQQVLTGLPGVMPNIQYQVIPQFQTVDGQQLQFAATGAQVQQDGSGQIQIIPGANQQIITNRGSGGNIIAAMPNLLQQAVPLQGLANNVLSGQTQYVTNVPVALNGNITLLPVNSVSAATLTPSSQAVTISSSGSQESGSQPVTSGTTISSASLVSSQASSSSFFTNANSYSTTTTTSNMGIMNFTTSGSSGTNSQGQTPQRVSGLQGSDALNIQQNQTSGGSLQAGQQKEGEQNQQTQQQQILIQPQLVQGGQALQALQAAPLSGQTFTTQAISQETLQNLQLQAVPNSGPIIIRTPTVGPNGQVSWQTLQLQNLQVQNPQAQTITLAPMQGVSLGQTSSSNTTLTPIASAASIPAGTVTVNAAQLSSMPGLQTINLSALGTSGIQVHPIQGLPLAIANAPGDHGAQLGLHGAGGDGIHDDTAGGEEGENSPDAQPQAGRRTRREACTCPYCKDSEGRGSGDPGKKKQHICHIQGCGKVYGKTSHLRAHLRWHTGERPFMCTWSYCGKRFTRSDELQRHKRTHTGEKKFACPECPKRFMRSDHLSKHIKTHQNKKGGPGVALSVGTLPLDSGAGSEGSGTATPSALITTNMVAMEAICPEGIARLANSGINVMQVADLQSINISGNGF
CCAAT/enhancer-binding protein beta (Homo sapiens), sequence (P17676 whole entry, looked up): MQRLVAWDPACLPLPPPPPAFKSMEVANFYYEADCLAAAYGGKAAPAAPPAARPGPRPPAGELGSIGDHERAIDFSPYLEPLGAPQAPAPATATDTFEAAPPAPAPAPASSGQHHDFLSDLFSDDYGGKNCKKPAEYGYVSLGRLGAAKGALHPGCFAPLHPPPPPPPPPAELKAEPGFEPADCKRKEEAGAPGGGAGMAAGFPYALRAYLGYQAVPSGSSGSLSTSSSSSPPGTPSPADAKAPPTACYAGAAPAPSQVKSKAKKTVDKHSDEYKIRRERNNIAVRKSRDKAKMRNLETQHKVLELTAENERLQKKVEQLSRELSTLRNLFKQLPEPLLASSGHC
Transcription factor E2F1 (Homo sapiens), sequence (Q01094 whole entry, looked up): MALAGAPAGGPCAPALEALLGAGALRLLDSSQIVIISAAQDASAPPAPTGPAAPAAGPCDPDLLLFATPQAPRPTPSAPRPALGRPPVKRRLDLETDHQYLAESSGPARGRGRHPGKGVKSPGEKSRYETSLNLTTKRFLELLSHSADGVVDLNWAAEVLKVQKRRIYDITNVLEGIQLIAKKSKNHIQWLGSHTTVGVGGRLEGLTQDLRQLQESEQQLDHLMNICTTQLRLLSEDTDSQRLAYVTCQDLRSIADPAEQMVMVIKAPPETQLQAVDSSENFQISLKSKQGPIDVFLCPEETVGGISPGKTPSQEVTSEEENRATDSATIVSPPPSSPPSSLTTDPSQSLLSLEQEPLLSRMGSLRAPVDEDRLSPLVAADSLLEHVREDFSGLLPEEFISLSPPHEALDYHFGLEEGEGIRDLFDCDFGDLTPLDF

Sc1nc2ccccc2s1
active: [17] 80.6 µM
inactive: all other assays above

CC1(C)S[C@@H]2[C@H](NC(=O)[C@H](N)c3ccccc3)C(=O)N2[C@H]1C(=O)O
inactive: all assays above

CCCCOC(=O)COc1ccc(Cl)cc1Cl
inactive: all assays above

CCCCC(CC)COC(=O)CS (stereo not given)
active: [17] 13.1 µM
inactive: all other assays above

C[C@H]1C[C@H]2[C@@H]3CCC4=CC(=O)C=C[C@]4(C)[C@@]3(F)[C@@H](O)C[C@]2(C)[C@@]1(O)C(=O)CO
active: [4] 73.3 µM | [8] 100 µM | [16] 80.1 µM | [17] 9.62 µM
inactive: all other assays above

O=C(OCc1ccccc1)c1ccccc1
active: [17] 26.4 µM
inactive: all other assays above

CCCCCCCCCCC1CO1 (stereo not given)
active: [12] 159 µM | [16] 152 µM | [17] 27 µM | [19] 154 µM | [20] 100 µM
inactive: all other assays above

COC(=O)c1ccccc1
inactive: all assays above

Cc1ccnc(N)c1
active: [17] 44.6 µM
inactive: all other assays above

C/C=C(\C)C(=O)OCC/C=C\CC
inactive: all assays above

COc1ccccc1OCC(O)CO (stereo not given)
inactive: all assays above

C=C(C)C(=O)OCC1CCCO1 (stereo not given)
inactive: all assays above

C1=CCC=C1
inactive: all assays above

c1cc[c]([Bi]([c]2ccccc2)[c]2ccccc2)cc1
active: [17] 4.08 µM
inactive: all other assays above
